Inconclusive results are not listed. The source holds several records for some structures; these can differ, active in one and inactive in another. Calls of active or inactive are those of the source. Unless noted, the call rests on the fitted dose curve; in most records, active means well fitted curve in the direction sought with a large enough effect in the repeat runs; inconclusive means weak or mixed curves; inactive means no such curve, though single readings can be large; an effect the other way counts as inactive or inconclusive.
Experiments:
[1] = qHTS assay to identify small molecule agonists of the hypoxia (HIF-1) signaling pathway - cell viability counter screen (AID 1224844; calls by dose curve; further: nearly all actives have a fitted effect of over 50% in size)
Procedure, shortened: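 HRE-bla ME-180 cells in medium with 0.5% dialyzed FBS were preincubated 5 hrs at 37C, exposed to compounds for 17 hrs, then viability was read as CellTiter-Glo luminescence after 30 min at room temperature, in the reporter wells.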

[2] = qHTS assay to identify small molecule agonists of H2AX (AID 1224845; active means well fitted activation curve with a large enough effect in the signal ratio in the repeat runs, not every such curve was filed as active; the % refers to the signal ratio)
Procedure, shortened: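 Phospho-H2AX Ser139 measured by HTRF (ex 320 nm; em 665 and 620 nm) after 24 hr antibody incubation. Compounds, 15 concentrations, 0.76% DMSO, were applied to CHO-K1 cells for 3hr at 37C before lysis.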

[3] = qHTS assay to identify small molecule agonists of the hypoxia (HIF-1) signaling pathway (AID 1224846; active means well fitted activation curve with a large enough effect in the signal ratio in the repeat runs, not every such curve was filed as active; the % refers to the signal ratio)
Procedure, shortened: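 HRE-bla ME-180 cells (beta-lactamase reporter under hypoxia response element) were plated at 2,000 cells/well in medium with 0.5% dialyzed FBS, rested 5 hrs, then given compounds in DMSO for 17 hrs at 37C, 5% CO2. Reporter induction was read with CCF4-AM FRET substrate.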

[4] = qHTS assay to identify small molecule agonists of H2AX - cell viability counter screen (AID 1224847; calls by dose curve; further: top concentration of the series differs between compounds; nearly all actives have a fitted effect of over 30% in size)
Procedure, shortened: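 Read-out: CellTiter-Glo luminescence, 30 min RT. Cells: wild-type CHO-K1, 1000/well, 10% FBS, plated overnight at 37C. Treatment: 15 concentrations, 3 hr, 37C, 0.76% DMSO.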

[5] = qHTS assay to identify small molecule agonists of the estrogen related receptor (ERR) signaling pathway from Tox21 library (AID 1224849; calls by dose curve; further: nearly all actives have a fitted effect of over 15% in size); conditions: ERR reporter cell line, ONE-Glo luciferase, 18 h; at 92.4 µM (top of the series) unless noted
Procedure, shortened: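 ERR reporter cell line (NTP) seeded, rested 6 h at 37 C/5% CO2, then pinned with Tox21 compounds in DMSO. After 18 h at 37 C, ONE-Glo luciferase luminescence was read following 30 min at room temperature.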

[6] = qHTS RealTime-Glo MT Cell Viability Assay in HepG2 cells - 24 hour (AID 1224867); further: nearly all actives have a fitted effect of over 50% in size
Procedure, shortened: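 Tox21 10K library screened in qHTS format on HepG2 cells carrying RealTime-Glo reagents. Compounds were added after a 5 h preincubation, and the luminescent signal from continuous culture was measured repeatedly during 40 h treatment.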

[7] = A CellTox Green Cytotoxicity Assay to monitor cytotoxicity in HEK293 cells - 0 hour (AID 1224869); further: nearly all actives have a fitted effect of over 50% in size
Procedure, shortened: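 HEK293 cells premixed with CellTox Green dye were seeded at 600 cells/well and left 5 h at 37 C/5% CO2 before pin transfer of 23 nL compound in DMSO. Fluorescence from dye bound to dead-cell DNA was read during 40 h treatment.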

[8] = qHTS RealTime-Glo MT Cell Viability Assay in HepG2 cells - 40 hour (AID 1224870); further: nearly all actives have a fitted effect of over 50% in size
Procedure, shortened: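 Real-time viability: cells seeded at 600 per well together with NanoLuc and cell-permeant prosubstrate, compounds added after 5 h incubation. Luminescence tracked at 0, 8, 16, 24, 32 and 40 h of exposure.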

[9] = qHTS RealTime-Glo MT Cell Viability Assay in HEK293 cells - 32 hour (AID 1224868); further: nearly all actives have a fitted effect of over 50% in size; further: potency means the concentration at half of the fitted maximal effect
Procedure, shortened: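 Luminescence generated by NanoLuc from substrate produced by living HEK293 cells served as the viability signal. Each value reflects the reading at its stated time point during continuous 40 h compound exposure at 37 C.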
On the % scale 0 is the no-effect control and ±100 the full control effect.

SCCc1cnccn1
inactive: Potency [1] | Potency [2] | outcome [3] | Potency [4] | activity change, positive = activation [5] -18.7% | Potency [6] | Potency [7] | Potency [8]

CCOc1ncc(F)c(=O)[nH]1
inactive: Potency [1] | Potency [2] | outcome [3] | Potency [4] | Potency [6] | Potency [9] | Potency [7] | Potency [8]

CCC(=O)OCc1ccc(OC)cc1
inactive: Potency [1] | Potency [2] | outcome [3] | Potency [4] | Potency [6] | Potency [9] | Potency [7] | Potency [8]

CC1CCCO1 (stereo not drawn)
inactive: Potency [1] | Potency [2] | outcome [3] | Potency [4] | Potency [6] | Potency [9] | Potency [7] | Potency [8]

C=CCOC(=O)COCCC(C)C
inactive: Potency [1] | Potency [2] | outcome [3] | Potency [4] | Potency [6] | Potency [9] | Potency [7] | Potency [8]

Cc1ccccc1S(N)(=O)=O
inactive: Potency [1] | Potency [2] | outcome [3] | Potency [4] | Potency [6] | Potency [9] | Potency [7] | Potency [8]

CC(=O)c1ccc[nH]1
inactive: Potency [1] | Potency [2] | outcome [3] | Potency [4] | Potency [6] | Potency [9] | Potency [7] | Potency [8]

CC(C)(O)c1coc(S(=O)(=O)NC(=O)Nc2c3c(cc4c2CCC4)CCC3)c1
inactive: Potency [1] | Potency [2] | outcome [3] | Potency [4] | Potency [6] | Potency [9] | Potency [7] | Potency [8]

CCCCCCCCCCCCCCCCCC(=O)OCC(CC)CCCC (stereo not drawn)
inactive: Potency [1] | Potency [2] | outcome [3] | Potency [4] | Potency [6] | Potency [9] | Potency [7] | Potency [8]

O=c1[nH]c2cc(C(F)(F)F)c(N3CCOCC3)cc2n(CP(=O)(O)O)c1=O
inactive: Potency [1] | Potency [2] | outcome [3] | Potency [4] | Potency [6] | Potency [9] | Potency [7] | Potency [8]

CC1CCCC(=O)C1=O (stereo not drawn)
inactive: Potency [1] | Potency [2] | outcome [3] | Potency [4] | Potency [6] | Potency [9] | Potency [7] | Potency [8]

O=P(O)(O)Oc1ccccc1
inactive: Potency [1] | Potency [2] | outcome [3] | Potency [4] | Potency [6] | Potency [9] | Potency [7] | Potency [8]

CCC(CO)(CO)CO
inactive: Potency [1] | Potency [2] | outcome [3] | Potency [4] | Potency [6] | Potency [9] | Potency [7] | Potency [8]

O=[N+]([O-])c1ccc2ncccc2c1
inactive: Potency [1] | Potency [2] | outcome [3] | Potency [4] | activity change, positive = activation [5] -20.1% | Potency [6] | Potency [9] | Potency [7] | Potency [8]

Cc1ccc(NC(=O)N(C)C)cc1NC(=O)N(C)C
inactive: Potency [1] | Potency [2] | outcome [3] | Potency [4] | Potency [6] | Potency [9] | Potency [7] | Potency [8]

CCOCCC(=O)OCC
inactive: Potency [1] | Potency [2] | outcome [3] | Potency [4] | Potency [6] | Potency [9] | Potency [7] | Potency [8]

Nc1ccn([C@H]2CS[C@@H](CO)O2)c(=O)n1
inactive: Potency [1] | Potency [2] | outcome [3] | Potency [4] | Potency [6] | Potency [9] | Potency [7] | Potency [8]

CCCCCC
inactive: Potency [1] | Potency [2] | outcome [3] | Potency [4] | Potency [6] | Potency [9] | Potency [7] | Potency [8]

O=C(Nc1ccc(C(=O)O)c(O)c1)c1ccccc1
inactive: Potency [1] | Potency [2] | outcome [3] | Potency [4] | Potency [6] | Potency [9] | Potency [7] | Potency [8]

COc1ccc2nc(S(=O)Cc3ncc(C)c(OC)c3C)[nH]c2c1 (stereo not drawn)
21.6 µM (active) and inactive: Potency [9]
inactive: Potency [1] | Potency [2] | outcome [3] | Potency [4] | Potency [6] | Potency [7] | Potency [8]

Cc1ccc(N(CCO)CCO)cc1
inactive: Potency [1] | Potency [2] | outcome [3] | Potency [4] | Potency [6] | Potency [9] | Potency [7] | Potency [8]

CN1C(CSCC(F)(F)F)Nc2cc(Cl)c(S(N)(=O)=O)cc2S1(=O)=O (stereo not drawn)
inactive: Potency [1] | Potency [2] | outcome [3] | Potency [4] | activity change, positive = activation [5] -16.7% [at 42.5 µM] | Potency [6] | Potency [7] | Potency [8]
active: Potency [9] 19 µM

CC(C)(C)C1(CCc2ccc(Cl)cc2)CO1 (stereo not drawn)
inactive: Potency [1] | Potency [2] | outcome [3] | Potency [4] | Potency [6] | Potency [9] | Potency [7] | Potency [8]

C[C@@H]1C[C@H]2[C@@H]3CCC4=CC(=O)C=C[C@]4(C)[C@@]3(F)[C@@H](O)C[C@]2(C)[C@@]1(O)C(=O)COP(=O)(O)O
inactive: Potency [1] | Potency [2] | outcome [3] | Potency [4] | Potency [6] | Potency [9] | Potency [7] | Potency [8]

O=C(O)CCC(=O)c1ccc(-c2ccccc2)cc1
inactive: Potency [1] | Potency [2] | outcome [3] | Potency [4] | Potency [6] | Potency [9] | Potency [7] | Potency [8]

O=C(O)CNC(=O)c1ccccc1I
inactive: Potency [1] | Potency [2] | outcome [3] | Potency [4] | Potency [6] | Potency [9] | Potency [7] | Potency [8]

COC(OC)OC
inactive: Potency [1] | Potency [2] | outcome [3] | Potency [4] | Potency [6] | Potency [9] | Potency [7] | Potency [8]
